# Screening data from PubChem BioAssay.
# The list is not random: actives were taken first. Their share in the collection is about 12%.
# Sfp PPTase inh: inhibitors of Bacillus subtilis Sfp phosphopantetheinyl transferase; 3.5% of 310,000 active; Biochemical Sfp PPTase activity, qHTS; AID 1490; Potency, µM, without a hit: largest response in the series, negative = inhibition, hits mostly inhibitors;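 further: the enzyme is Sfp with the accession as filed and its product quenches rhodamine fluorescence; 0% = enzyme reaction without inhibitor and -100% = no enzyme wells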
#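 With Hepes-Na pH 7.6 buffer containing 10 mM MgCl2, Sfp (15 nM) modified BHQ-2-YbbR (12.5 uM) using rhodamine-CoA (5 uM). Two reads 30 minutes apart at 525/598 nm yielded each well's rate.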
# G9a inh: inhibitors of human histone lysine methyltransferase G9a; 8.8% of 350,000 active; G9a H3K9 monomethylation, AlphaScreen, 2 h; Potency, µM (titrated, usually from 102 µM), for inactives: at the highest dose activity, negative = inhibition, usual class: inhibitors; Q96KQ7; further: on the % scale 0 is the no-effect control and ±100 the full control effect; nearly all actives have a fitted effect of over 75% in size
# Target sequence (Q96KQ7 913-1193 limits assumed): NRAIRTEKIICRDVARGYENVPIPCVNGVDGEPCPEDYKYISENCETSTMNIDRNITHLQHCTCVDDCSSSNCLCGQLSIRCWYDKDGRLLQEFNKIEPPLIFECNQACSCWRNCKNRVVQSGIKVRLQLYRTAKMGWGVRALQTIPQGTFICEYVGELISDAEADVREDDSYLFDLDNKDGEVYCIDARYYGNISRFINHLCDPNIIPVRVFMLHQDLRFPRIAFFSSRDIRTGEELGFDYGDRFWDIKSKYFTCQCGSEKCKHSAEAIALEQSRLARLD
#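 G9a (20 nM) preincubated 15 min RT with compounds, then 500 nM biotinylated H3K9 peptide and 20 uM SAM added; 2 h RT reaction. Monomethyl-H3K9 product detected by AlphaScreen with anti-H3K9me1 antibody, streptavidin donor and anti-rabbit IgG acceptor beads.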
# BAZ2B block: BAZ2B (human) inhibition. Q9UIF8. AlphaScreen BAZ2B-H3K14Ac peptide displacement. Potency, µM (series often up to 114 µM), for inactives: at the highest dose activity change, negative = inhibition, hits mostly inhibitors. 4.4% of 360,000 active. AID 504333; further: on the % scale 0 is the no-effect control and ±100 the full control effect; nearly all actives have a fitted effect of over 60% in size
#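 Complex of BAZ2B and biotin-H3K14Ac (50 nM apiece) forms over 30 min at RT, then faces library compounds up to 110 uM for another 30 min; AlphaScreen beads added, 20 min dark incubation, luminescence read.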
# JMJD2A Tudor inh: blocks the human JMJD2A Tudor domain | O75164 | AlphaScreen JMJD2A-Tudor / H3K4me3 peptide binding | Potency, µM (series often up to 114 µM), for the others: at the highest dose activity change, negative = inhibition, most hits filed as inhibitors | 4.4% of 390,000 active; further: on the % scale 0 is the no-effect control and ±100 the full control effect; nearly all actives have a fitted effect of over 50% in size
# HP1b binding inh: blocks HP1-beta chromodomain binding to methylated histone tails | AlphaScreen HP1-beta / biotin-H3K9me3 peptide binding | 0.56% of 390,000 active | Potency, µM (top dose mostly 114 µM), for inactives: top-dose activity change, negative = inhibition, usual class: inhibitors | P83916; further: nearly all actives have a fitted effect of over 70% in size
# Target sequence (P83916 whole entry, looked up): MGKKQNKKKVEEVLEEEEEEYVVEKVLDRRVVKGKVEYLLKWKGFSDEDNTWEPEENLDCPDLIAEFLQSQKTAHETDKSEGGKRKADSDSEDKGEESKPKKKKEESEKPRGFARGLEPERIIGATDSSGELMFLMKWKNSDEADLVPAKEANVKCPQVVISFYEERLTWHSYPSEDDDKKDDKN
#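 HP1-beta protein (50 nM final) preincubated 30 min at room temperature with biotinylated H3(1-18)K9me3 peptide (50 nM) in PBS pH 7.4, 0.01% Tween-20, then compound added for 30 min. AlphaScreen streptavidin donor/nickel chelate acceptor beads (10 ug/mL final), 30 min dark, luminescence read.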
# The depositor's hits bear a star; ? = inconclusive; nt = no result given; ! = not confirmed by another sample; [ ] = dose if it differs, or a comment. The call rests on the fitted dose curve; in most records, active means well fitted curve in the direction sought with a large enough effect; inconclusive means small, poorly fitted or top-dose-only effect, or another doubt; inactive means no such curve, though single readings can be large; an effect the other way counts as inactive or inconclusive. Potency means the concentration at half of the fitted maximal effect.
SMILES,Sfp PPTase inh,G9a inh,BAZ2B block,JMJD2A Tudor inh,HP1b binding inh
COc1ccc(-c2cc(C(F)(F)F)n3nc(C(=O)Nc4cc(Cl)cc(Cl)c4)cc3n2)cc1,nt,8%[59 µM],-12%,3%,31%
O=C1CCC(C(=O)OCc2cc(Cl)ccc2OC(F)F)N1 (stereo not drawn),6%,-15%[59 µM],8%,40µM*,-13%
O=C(NCc1ccc2c(c1)OCO2)c1ccc(Cl)c(S(=O)(=O)N2CCOCC2)c1,3%,8%,5%,-26%,12%
CCN(CC)c1ccc(C2CC(=O)NC3=C2C(=O)CC(C)(C)C3)cc1 (stereo not drawn),-2%,50µM*,-33%,-19%,7%
Cc1[nH]c2ccccc2c1/C=N/n1cnnc1,1%,8%[59 µM],14%,-3%[11.4 µM],-8%
CC(=O)Nc1ccc(SCCN2CCN(CC(C)C)CCC2=O)cc1,45µM*,nt,nt,-10%,38%
Cc1ccnc(NC(=O)C2CCN(S(=O)(=O)c3cccc(C(F)(F)F)c3)CC2)c1,12%,12%,-26%,-9%,24%
c1ccc2cc(OCCCn3ccnc3)ccc2c1,-12%,25µM*,50µM*,4µM*,?
COc1ccc(CNCCNC(=O)c2cccs2)cc1OC,-8%,11µM*,nt,20µM*,?
O=C(O)c1cccc(NS(=O)(=O)c2ccc3c(c2)C(=O)c2ccccc2C3=O)c1,-10%,nt,?,-11%,23%
COc1ccc(C2C=C(c3ccc(C)c(C)c3)Nc3ncnn32)c(OC)c1OC (stereo not drawn),7%,50µM*,-24%,-27%,47%
COc1cccc(C(=O)Nc2cc(Cl)c(O)c(Cl)c2)c1,8%,45µM*,-24%,-15%,21%
CCOc1ccc(-n2cc(-c3ccccc3)c3c(N4CCOCC4)ncnc32)cc1,-14%,?,25µM*,-24%,25%
Cc1cccc(NC(=S)NC2CCCCC2)n1,50µM*,0.89µM*,-27%,-13%,19%
CCOc1ccc(S(=O)(=O)Nc2cccc(-c3ccc(N4CCC(C)CC4)nn3)c2)cc1,nt,25µM*,-10%,-28%,-11%[57 µM]
COc1ccc(-c2csc(NC(C)=O)n2)cc1OC,50µM*,-14%[59 µM],-13%,56µM*,-18%
O=C(Nc1ccccc1Oc1ccccc1)c1cc([N+](=O)[O-])ccc1Cl,-4%,?,?,?,-20%
COc1ccc(Nc2nc(N3CCOCC3)nc(N3CCOCC3)n2)c(OC)c1,19%,8%[0.501 µM],-31%,-35%,17%
CCCCCOc1ccc(C(=O)CCN2CCOCC2)cc1,-6%,45µM*,2%,-1%,45%
N#Cc1c(Nc2ccccc2)sc(C(=O)c2ccccc2)c1N,-18%,10µM*,?,?,-25%
COc1ccc(C(=O)OCC2CC(c3ccccc3)N(C)O2)cc1 (stereo not drawn),5%,37%,9%,0%,37%
CCc1cc2ccc(OC)cc2nc1SCC(=O)N1CCN(C(=O)c2ccco2)CC1,-17%,-7%[59 µM],?,?,17%
NC(=O)C1(NC(=O)[C@@H]2CC3(CC(c4cccc(NC(=O)c5cc([N+](=O)[O-])cc([N+](=O)[O-])c5)c4)=NO3)CN2C(=O)c2ccccc2)CC1 (stereo partly drawn),79µM*,nt,-38%,?,19%
C=CCc1c(C)nc(C)nc1N/N=C/c1ccccc1O,-25%,-12%[12.7 µM],50µM*,?,14%
Cc1ccc(C)c(N2CCN(S(=O)(=O)c3cn(C)cn3)CC2)c1,9%,-5%,-26%,-16%,16%
SMILES,Sfp PPTase inh,G9a inh,BAZ2B block,JMJD2A Tudor inh,HP1b binding inh
COc1ccc(C(=O)n2nnc3ccccc32)cc1OC,-16%,45µM*,5%,-7%,56%
CCN1CCN(C2=C(NS(=O)(=O)c3ccccc3)C(=O)c3ccccc3C2=O)CC1,7%,0%[0.0925 µM],?,-33%,-13%[57 µM]
Cc1cc(C(=O)COC(=O)c2n[nH]c3ccccc23)c(C)n1C,0%,?,?,63µM*,-24%
COc1ccc(NCC(=O)N/N=C(\C)c2cc3ccccc3o2)cc1,-26%,16µM*,35µM*,?,-18%
Cc1ccc(Nc2c(-c3c[nH]c4ccccc34)nc3cc(C)ccn23)cc1,nt,?,?,25µM*,?
O=C(CSC(=S)N1CCCCC1)Nc1ncc2c(n1)CC(c1ccco1)CC2=O (stereo not drawn),-14%,nt,?,-12%,20%
O=C(c1cc2c([nH]c1=O)CCCC2)N1CCc2c([nH]c3ccccc23)C1c1ccccc1F (stereo not drawn),-9%,nt,?,?,-6%
O=C(Nc1nccs1)c1ccc(Cl)nc1,16%,?,-6%,-5%,37%
CC(=O)/C(=N/Nc1ccccc1)Sc1nnc(C(O)c2ccccc2)n1-c1ccccc1 (stereo not drawn),-11%,45µM*,?,-24%,24%
COc1cccc(C(=O)NC(c2ccc(Cl)cc2)c2cc(Cl)c3cccnc3c2O)c1 (stereo not drawn),nt,18%[59 µM],5%,-1%,8%
O=C1N/C(=C/c2ccsc2)C(=O)N1c1ccccc1,-5%,nt,-1%,2%,25%
Cc1ccccc1N1C(S)=C(C#N)C(=O)NC12CCCCC2,14µM*,35µM*,4%,-21%,24%
COC(=O)C1=C(C)N(Cc2ccccc2)C(=NCC2CC2)N[C@H]1c1ccccc1,12%,-4%[12.7 µM],4%,?,25%
O=C(NC(=S)Nc1c(F)cc(F)cc1Br)c1ccc2c(c1)OCCO2,-13%,?,?,-17%,14%
CCOC(=O)N1CCN(S(=O)(=O)c2ccc(C(=O)NNc3nc4c(C)cc(C)cc4s3)cc2)CC1,?,45µM*,-11%,?,5%
Cc1cc(C)nc(N/N=C/c2ccccc2OCc2cccc(Br)c2)n1,2%,14%[59 µM],-10%,-36%,-2%
CCCCn1c(=O)[nH]c(=O)c2c1nc(-c1ccc(-c3ccccc3Br)o1)n2CCOC,40µM*,16µM*,-7%,-30%,5%
CCOc1ccccc1-c1ccc(C(=O)NCc2ccccc2)o1,3%,50µM*,?,?,-6%
CC(=O)Nc1sc2c(c1C(c1cccc(Cl)c1)N1CCN(CCO)CC1)CCCC2 (stereo not drawn),-2%,50µM*,?,?,4%
CNc1cc(CSC)nc(SCc2ccc(Cl)c(Cl)c2)n1,15%,32µM*,6%,-4%,62%
O=C(NCCS(=O)(=O)N1CCC2(CC1)OCCO2)c1ccc(F)cc1,nt,0%[0.501 µM],0%,4%,47%
Cc1cccc(NC(=S)Nn2cnnc2)c1C,10µM*,nt,?,-10%,6%
O=C(Oc1c(CN2CCOCC2)cc(Cl)c2cccnc12)c1ccccc1Br,-5%,-7%,20µM*,40µM*,18%
Cc1ccc(NC(=O)CN2C(=O)NC(C)(C)C2=O)cc1S(=O)(=O)N1CCCCCC1,nt,-33%,-3%,-13%,16%
O=C(Cc1ccccc1)NCC(=O)N1CCC2(CC1)NCCc1[nH]cnc12,3%,17%,-22%,2%,43%
